A number with no mark means an inactive call. Active and inactive are the calls of the source. No stated cut-off is given here; in the data, active means fold change mostly below about -2 (no sharp cut-off); inactive means mostly above about -1.8.

The test can be described thus: TERT promoter activity modulators, primary screen, cell-based, luciferase reporter, human (AID 1259240). The following applies: A2780 TERT promoter luciferase reporter, 16 h; at 20 µM, fold versus average of vehicle-only wells. On the technique in general: In a reporter assay the amount or activity of a reporter protein is the signal.
For `Cc1ccc(-n2c(C)c3c(C)nn4cc(C)cc4c3c2C)cc1`, the fold change was -2.26 (active).

`Nc1cc(-c2ccccc2)nn1S(=O)(=O)c1cccc([N+](=O)[O-])c1`: the fold change is 1.1.

Regarding `O=c1[nH]c2ncccc2c(=O)n1CCc1c[nH]c2ccccc12`, the fold change was -1.06.

Turning to `Cc1cc(=O)oc2c1c(C)nn2-c1ccc(C(=O)O)cc1`, the fold change was -2.62 (active).

With `CCOC(=O)c1nn(-c2ccc(C)cc2)c(=O)c2c(NC(=O)c3ccc(C)c([N+](=O)[O-])c3)scc12`, the fold change was 1.24.

On to `CC(C)(C)NC(=O)CSc1nc(-c2ccc(F)cc2)cc(C(F)(F)F)n1`, for which the fold change was -1.59.

In the case of `c1cc2nncn2nc1N1CCN(C2CCCCC2)CC1`, the fold change is -1.21.

Turning to `Cc1cc(C)c2c(=O)n(CC(=O)NCCC3=CCCCC3)sc2n1`, the fold change was 1.18.

As to `Cc1ccc(CNc2nnc(Cc3ccncc3)c3ccccc23)cc1`, the fold change was -1.59.

Consider `CSCCC(C(=O)O)N1C(=O)/C(=C/c2cccnc2)SC1=S` (stereo not given), for which the fold change is -1.77.

On to `Cc1ccc2nc(NCc3ccc(F)cc3)c3nncn3c2c1`, for which the fold change is 1.08.

In the case of `CC(C)Oc1cc(O)c2c(=O)c(-c3ccc(O)cc3)coc2c1`, the fold change was -6.88 (active).

In the case of `CCOc1cc2c(cc1OCC)C(c1ccc(Br)cc1)CC(=O)N2` (stereo not given), the fold change is 1.18.

On to `O=C(Nc1ccc(F)cc1)C(=O)Nc1ccc2nc3n(c(=O)c2c1)CCCCC3`, for which the fold change is -1.07.

For `Cc1noc(C(=O)Nc2cccc(Cl)c2)c1Cl`, the fold change is 1.73.

As for `CCS(=O)(=O)N1N=C(c2ccc(NS(C)(=O)=O)cc2)CC1c1ccccc1` (stereo not given), the fold change was 1.35.

With `Cc1c(C(=O)N2CC(C)CC(C)C2)sc2ncn(CC(=O)N3CCC(C)CC3)c(=O)c12` (stereo not given), the fold change was -1.37.

For the molecule `CCOC(=O)c1nn(-c2ccc(F)cc2)c(=O)c2c(NC(=O)CCCl)scc12`, the fold change was -3.04 (active).

As for `Cc1ccc(N2CN=c3s/c(=C4\C(=O)Nc5ccccc54)c(=O)n3C2)cc1`, the fold change is -1.33.

As for `Cn1c(=O)c(=O)n(C)c2cc(S(=O)(=O)N3CCCC3C(=O)NC3CCCCC3)ccc21` (stereo not given), the fold change was 1.05.

Consider `COc1ccc(-c2c(C)oc3c(CN4CCN(C)CC4)c(O)ccc3c2=O)cc1OC`, for which the fold change was 1.39.

In the case of `Cc1ccn2c(NC(=O)C(C)C)c(-c3ccc(F)cc3)nc2c1`, the fold change is -1.4.

As for `Cc1cccc(-c2nc3s/c(=C\c4ccc(F)cc4)c(=O)n3n2)c1`, the fold change is -1.54.

For the molecule `C=CCOc1ccc(/C(O)=C2/C(=O)C(=O)N(CC3CCCO3)C23C(=O)N(C)c2ccccc23)cc1` (stereo not given), the fold change was -1.41.

On to `c1ccn2c(SCc3ccc4c(c3)OCCO4)nnc2c1`, for which the fold change is 1.6.

For the molecule `O=C(O)Cn1cc(/C=C2/C(=O)Nc3ccccc32)c2ccccc21`, the fold change is 1.41.

`COc1ccc(S(=O)(=O)NC(C)(C)C)cc1-c1nnc2c3ccccc3c(C)nn12`: the fold change is -1.62.

Turning to `Cn1c(SCc2nc(-c3ccccc3)no2)nnc1-c1ccco1`, the fold change was -2.04 (active).

`COc1ccccc1NC(=O)Nc1ccc2c(c1)C(=O)OC2`: the fold change was 1.33.

On to `COc1cc(Nc2nnc(Cc3ccncc3)c3ccccc23)cc(OC)c1OC`, for which the fold change is -1.31.

With `O=C(O)CSc1ncn(-c2ccccc2)n1`, the fold change is -4.67 (active).

For the molecule `CC1CC(C)CN(C(=O)Cn2c(=O)oc3cc(S(=O)(=O)NC4CCCC4)ccc32)C1` (stereo not given), the fold change is 1.02.

On to `O=C(c1cccc(Cl)c1)N1CCN(c2ccc3nnc(-c4ccccc4)n3n2)CC1`, for which the fold change was 1.

On to `COC(=O)CN1C(=O)CN(c2nc(C)cc(C)n2)C1=O`, for which the fold change is -1.08.

With `CC(C)Cc1c(O)nc(SCCN2CCOCC2)[nH]c1=O`, the fold change is -1.64.

`CN(CC(=O)O)S(=O)(=O)c1cccc2cccnc12`: the fold change was -1.07.

As to `Cc1c(NC(=O)C2CC(c3ccc(F)cc3)=NO2)c(=O)n(-c2ccccc2)n1C` (stereo not given), the fold change was 1.46.

`Cc1ccc(Nc2nc3ccccc3n3cnnc23)cc1`: the fold change was 1.11.

Consider `O=C(Nc1cccnc1)c1ccc2c(c1)C1C3CCC(C3)C1C(c1ccccc1)N2` (stereo not given), for which the fold change was -1.08.

With `CCOC(=O)N1CCC(Nc2c(N(C)C3CCCCC3)c(=O)c2=O)CC1`, the fold change was 1.05.

For the origin of these results see PubChem BioAssay AID1259240 (Keith Lab, Institute of Cancer Science, University of …, 2017).
